Potency and activity change, negative = thiol reactive data for 30 compounds are collected here from PubChem BioAssay (NCATS).

Records with an inconclusive call do not appear. Where a call stands in place of a potency, no number is given. Values without a mark were called inactive. Active and inactive are the calls of the source. The call rests on the fitted dose curve; in most records, active means well fitted inhibition curve with a large enough effect; inconclusive means small, poorly fitted or top-dose-only effect; inactive means no such curve, though single readings can be large or run the other way. Where a SMILES comes first, the peptide text is derived from it.
Potency means the concentration at half of the fitted maximal effect.

This assay is described as follows: Primary fluorescence-based thiol-reactive (MSTI) qHTS assay for identification of artifact compounds. (AID 1845221). Further: nearly all actives have a fitted effect of over 65% in size.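 On activity change, negative = thiol reactive: thiol-reactive compounds lower the probe fluorescence signal.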 To be noted: MSTI thiol-reactivity probe, 1 h; series mostly up to 53.8 µM. In a few lines: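 A multi-concentration qHTS design tested compounds against 4 uM MSTI, pH 7.4 phosphate-buffered saline. Plates were protected from light for 1 h at room temperature before imaging fluorescence.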
In the case of `C/C=C/C=C/C=C/C(=O)O[C@@H]1C=C(CO)[C@](O)(CO)[C@@]2(C)CCCC(C)(C)[C@H]12`, the Potency entry was “inactive”.

As for `CC1(C)CC[C@]2(C(=O)O)CC[C@]3(C)C(=CCC4[C@@]5(C)C[C@@H](O)[C@H](O)[C@](C)(CO)C5CC[C@]43C)[C@@H]2[C@@H]1O` (stereo not given in full), the Potency result is “inactive”.

As to `CC(C)Oc1ccc(-c2nc(-c3cccc4c3CCC4NCCC(=O)O)no2)cc1C#N` (stereo not given), the Potency entry is “inactive”.

As for `O=S(=O)(O)c1ccc(Nc2ncnc3c2ncn3[C@@H]2O[C@H](CO)[C@@H](O)[C@H]2O)cc1`, the Potency result is “inactive”.

Take `CC(C)(O)C1CC=C(C(=O)OC[C@H]2O[C@@H](OC(=O)C3=CCC(C(C)(C)O)CC3)[C@H](O)[C@@H](O)[C@@H]2O)CC1` (stereo not given in full): the Potency is 4.12 µM (active). As for `CCC(C)(C)C1CCc2c(sc(NC(=O)c3ccc(Br)cc3)c2C#N)C1` (stereo not given), the Potency result is “inactive”. On the same count and under the same terms, under `Fc1ccc(-c2c3cccc(C(F)(F)F)c3nn2Cc2ccc(F)cc2Cl)cc1` stands “inactive”; under `C/C=C1/[C@H](O[C@@H]2O[C@H](CO)[C@@H](O)[C@H](O)[C@H]2O)OC=C2C(=O)O[C@@H]3C[C@@H](C(C)CO)[C@H](COC(=O)C[C@H]21)[C@H]3C` (stereo not given in full), “inactive”. Take `CC(C)=C1CC2[C@](C)(CC[C@@H](OC(=O)C3(C)OC3C)[C@@]2(C)O)CC1=O` (stereo not given in full): the Potency entry was “inactive”.

`C/C=C(\C)C(=O)O[C@H]1C=CC(=O)O[C@H]1/C=C/[C@H](O)[C@@H](C)O`: the Potency entry was “inactive”. Same read-out and setting: under `CC(=O)O[C@@H]1[C@@H](O)[C@H](C)O[C@@H](O[C@H]2[C@@H]3C=CO[C@@H](O[C@@H]4O[C@H](CO)[C@@H](O)[C@H](O)[C@H]4OC(C)=O)[C@@H]3[C@@]3(CO)O[C@@H]23)[C@@H]1OC(=O)/C=C/c1ccc(O)cc1` stands 6.3 µM (active).

For `CSCC[C@H](NC(=O)[C@H](CO)NC(=O)[C@H](CCC(=O)O)NC(C)=O)C(=O)N[C@H](C=O)CC(=O)O` (Ac-ESMD-aldehyde), the activity change, negative = thiol reactive was 10.4% [at 11.5 µM]. On to `COC(=O)C(CC1CCCC1)c1ccc(S(C)(=O)=O)cc1` (stereo not given), for which the Potency entry was “inactive”. On the same count and under the same terms, the entry for `CC(O)C1CCC2C3CCC4CC(OC5OC(C(=O)O)C(O)C(O)C5O)CCC4(C)C3CCC12C` (stereo not given) is “inactive”. For the compound `C/C=C(\C)C(=O)OC[C@H]1O[C@@H](O[C@H]2[C@@H](O[C@H]3O[C@H](CO)[C@@H](O)[C@H](O)[C@H]3O[C@@H]3O[C@H](CO)[C@@H](O)[C@H](O)[C@H]3O)O[C@H](COC(=O)/C(C)=C/C)[C@@H](O)[C@@H]2O)[C@H](O)[C@@H](O)[C@@H]1O`, the activity change, negative = thiol reactive was -18.3% [at 11.5 µM]. On to `CC(C)=CCc1c(O)cc2oc3cc(C)cc(O)c3c2c1C`, for which the Potency was 4.74 µM (active). Turning to `C=C1C(OC(C)=O)CCC2(C)CC3(O)OC(=O)C(C)=C3CC12` (stereo not given), the Potency result was “inactive”.

For the compound `C=CC1(C)C=C2CC[C@H]3[C@@](C)(C(=O)O)CCC[C@]3(C)C2CC1` (stereo not given in full), the Potency entry was “inactive”.

Regarding `CNC(C)C(=O)NC(C(=O)N1CCCC1C(=O)Nc1cccc2ncccc12)C(C)C` (stereo not given), the Potency result was “inactive”. The same measure, in the same setting: under `Cc1cn(-c2cc(NC(=O)c3ccc(C)c(Nc4nccc(-c5cnccn5)n4)c3)cc(C(F)(F)F)c2)cn1` stands “inactive”. As for `NC(=O)[C@H](Cc1ccccc1)NC(=O)[C@H](CCCN=C(N)N)NC(=O)C12CC3CC(CC(C3)C1)C2`, the activity change, negative = thiol reactive is 37.2% [at 11.5 µM]. Turning to `C=C1C2(C)CC3C4(C)C=CC(=O)OC(C)(C)C4CCC3(C)C1(C(=O)OC)C(=O)C(C)(O)C2=O` (stereo not given), the Potency entry is “inactive”.

In the case of `CC1(C)CC2C(O)C3=C(CC(C)(O)C2C1)C(=O)OC3` (stereo not given), the Potency result is “inactive”.

For `NC(=O)C(O[C@@H]1O[C@H](CO[C@@H]2O[C@H](CO)[C@@H](O)[C@H](O)[C@H]2O)[C@@H](O)[C@H](O)[C@H]1O)c1ccccc1` (stereo not given in full), the Potency entry was “inactive”. As for `CC(=O)C1CCC(=O)N1Cc1ccccc1` (stereo not given), the Potency result was “inactive”. Still for that read-out and setting: the figure for `CC1CC(=O)[C@]2(O)C(C(=O)OCCc3ccc(O)c(O)c3)=CO[C@@H](O[C@@H]3O[C@H](CO)[C@@H](O)[C@H](O)[C@H]3O)[C@H]12` (stereo not given in full) is 2.92 µM (active); for `COC(=O)[C@H](Cc1cccc(C(=N)N)c1)[C@@H](C)NC(=O)c1ccc(-c2cc[n+]([O-])cc2)cc1` it is “inactive”; for `Cc1ncc(NC(=O)c2ccc(CN3CCN(C)CC3)c(C(F)(F)F)c2)cc1Nc1nccc(-c2cccnc2)n1` it is “inactive”. As to `CC(=O)OC12CC(C)C(O)C1/C=C(/COC1OC(CO)C(O)C(O)C1O)CCC1C(/C=C(\C)C2=O)C1(C)C` (stereo not given), the Potency result is “inactive”.

Take `NC(=O)c1ccc(F)c2c1C[C@@H](N(C1CCC1)C1CCC1)CO2`: the Potency entry is “inactive”.
